Hits are enriched below; roughly 19% of the tested compounds scored in any of these assays.
TDP1 cell noCPT: qHTS for Inhibitors of human tyrosyl-DNA phosphodiesterase 1 (TDP1): qHTS in cells in absence of CPT | DT40 Tdp1-/- hTDP1 cells, no CPT, ATP luminescence, 48 h | Potency, µM (top dose mostly 46.2 µM), without a hit: at the highest dose activity change, negative = growth inhibition, hits mostly inhibitors | actives 15% (n = 420,000); note: potency is the fitted concentration of half-maximal effect; nearly all actives have a fitted effect of over 55% in size
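Readout: luminescence from CellTiter-Glo after 30 min in the dark at RT. Cells: DT40 Tdp1-/- with stable hTDP1, 400/well. Exposure: compounds alone, ≥48 hr, 37 °C.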
IL-1B inflam inh: inhibitors of inflammasome signaling (IL-1 beta secretion). activity change, % at 57.5 µM. THP-1 LPS/ATP IL-1B secretion, AlphaLISA, 16 h; stronger effect = lower value. actives 4.7% (n = 360,000); in the data active = activity change below about -50%; inconclusive = mostly about -30% to -49%
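Secreted IL-1B measured by AlphaLISA bead assay after 16 h compound exposure of THP-1 cells; compounds (final up to 57.5 uM) added 1 h before LPS (250 ng/mL) and ATP (1.25 mM) stimulation; lower signal means less secretion.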
HT1080 IDH1KD tx: HT-1080 IDH1 knockdown cell toxicity (counter line); HT-1080 IDH1 knockdown viability, ATP luminescence, 48 h; Potency, µM (series often up to 46.1 µM), for inactives: top-dose activity, negative = toxicity, hits mostly cytotoxic; actives 2% (n = 360,000); AID 686971;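 note: potency is the fitted concentration of half-maximal effect; 0% = DMSO wells and -100% = cell-free medium wells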
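Luminescent ATP read-out (CellTiter-Glo, 10 min at room temperature) after 48 h compound exposure at 37 °C gave viability of IDH1-knockdown HT-1080 cells. Activity was normalised to DMSO and cell-free wells, then fitted as concentration-response curves.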
DT40 TDP1 CPT: DT40-hTDP1 cell growth loss with CPT | AID 686979 | actives 12% (n = 420,000) | chicken DT40 Tdp1-/-;hTDP1 cells + 20 nM CPT, ATP luminescence, 48 h | Potency, µM (top dose mostly 46.2 µM), for the others: at the top dose activity change, negative = growth inhibition, hits mostly inhibitors; note: potency is the fitted concentration of half-maximal effect; nearly all actives have a fitted effect of over 55% in size
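Cell growth measured by CellTiter-Glo luminescence after a minimum 48 h, 37 C compound exposure with 20 nM CPT in Tdp1-knockout DT40 cells stably expressing hTDP1, seeded 400/well; qHTS titration format.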
HT1080-NT tox: kills 2HG-producing HT-1080-NT fibrosarcoma cells; Potency, µM (titrated, usually from 46.1 µM), for the others: at the top dose activity, negative = less viability, usual class: cytotoxic; HT-1080-NT fibrosarcoma viability, CellTiter-Glo ATP luminescence, 48 h; AID 686970; actives 1.6% (n = 360,000);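 note: NT is the 2HG producing partner of a matched IDH1 knockdown line; potency is the fitted concentration of half-maximal effect; 0% = DMSO-treated cells and -100% = media-only wells without cells; nearly all actives have a fitted effect of over 55% in size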
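Toxicity toward the 2HG-producing NT line was scored as %Activity, normalised to DMSO and no-cell wells, from CellTiter-Glo luminescence after 48 hours' treatment.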
Starred values were filed as active, the others as inactive; ? = inconclusive; . = no result shown; ! = a repeat was not active; [ ] = remark or other dose. Unless noted, calls come from the whole dose curve; as a rule, active = well fitted curve in the direction sought with a large enough effect; inconclusive = small, poorly fitted or top-dose-only effect, or another doubt; inactive = no such curve, though single readings can be large; an effect the other way counts as inactive or inconclusive. Unless noted, % is set by controls: 0 for no effect and ±100 for the full control effect.

SMILES	TDP1 cell noCPT	IL-1B inflam inh	HT1080 IDH1KD tx	DT40 TDP1 CPT	HT1080-NT tox
O=C(Nc1ncc(Cc2ccccc2Cl)s1)c1ccc([N+](=O)[O-])cc1	?	22	6%	?	5%
COCCNC(=O)C1CCN(S(=O)(=O)c2ccc3c(c2)CCCN3C(C)=O)CC1	1%	.	.	8%	.
Oc1cccc2ccc(Nc3ccccn3)nc12	3.7µM*	-110*	5.8µM*	1.6µM*	5.8µM*
Cc1cc(/C=C(\C#N)C(=O)NCCc2c[nH]c3ccccc23)c(C)n1C	?	?	-14%	?	-1%
CC(=O)c1ccc(NC(=O)C2CCCN(C(=O)c3ccc(Cl)cc3)C2)cc1 (stereo not given)	21µM*	13	-6%	26µM*	-5%
Cc1c(CCOC(=O)C23CC4CC(CC(C)(C4)C2)C3)sc[n+]1CC(=O)c1ccccc1	21µM*	?	?	23µM*	?
OB(O)O	-19%	.	.	3%	.
CCOC(=O)[C@H](CCc1ccccc1)N[C@H]1CCCN2CCC[C@@H](C(=O)O)N2C1=O	-14%	.	.	-24%	.
NC(=O)c1cc2ccc(O)cc2oc1=Nc1ccccc1	?	-19	-22%	15µM*	-17%
Cc1cc(NS(C)(=O)=O)c(=O)n(Cc2c(F)cccc2Cl)c1	-1%	4	5%	-1%	-1%
OC1(c2cccnc2)CCN(Cc2ccc3c(c2)CN(Cc2cc4ccccc4s2)CCO3)CC1	16µM*	.	.	-2%[9.04 µM]	.
CCOc1ccccc1/C=C/c1onc(C)c1S(=O)(=O)N1CCC(C(=O)N2CCCCC2)CC1	21µM*	.	.	16µM*	.
CCCNC(=O)c1cnn2c(C(F)F)cc(-c3ccccc3)nc12	21µM*	.	.	21µM*	.
CCC(CC)C(=O)N(C)c1c(C)nc2c(OCc3ccc(F)c(F)c3)cccn12	21µM*	17	-15%	?	-20%
CCc1ccc(Nc2n[n+](-c3ccccc3)c(-c3ccc(C(=O)O)cc3)s2)cc1	-18%	0	?	-29%	-17%
CCN1/C(=N\N)c2cccc3cccc1c23	21µM*	4	3%	?	1%
COc1ccc(C(=O)Cn2c(NCCCO)nc3ccccc32)cc1	?	?	-1%	?	-9%
O=C(COc1ccccc1Cl)N(Cc1ccco1)Cc1ccco1	23µM*	.	.	?	.
COc1cc(/C=N/NC(=O)c2cc(-c3ccco3)nc3ccccc23)cc(OC)c1O	?	29	-15%	10µM*	-24%
CCSc1nnc(NC(=O)C2CCCN(C(=O)c3ccc(Cl)cc3)C2)s1 (stereo not given)	5.2µM*	19	-11%	6.5µM*	-14%
COc1ccc(OCCSc2ncc(CO)n2C)cc1	2%	14	3%	-24%	1%
CNC(=O)OCc1ncn(-c2ccccc2)c1COC(=O)NC	-9%	22	6%	-11%	26%
CCOC(=O)C1(CCOc2ccccc2)CCN(Cc2ccc(O)c(Cl)c2)CC1	13µM*	-24	-8%	16µM*	-12%
O=C(/C=C/c1ccccc1Cl)Nn1cnc2ccccc2c1=O	-4%	-9	-5%	?	?
Cc1nc2cc3c(=O)n(C)cnc3cc2n1Cc1ccccc1	16µM*	0	-1%	-15%	-5%
FC(F)(F)c1ccccc1-c1cc(NCCN2CCOCC2)ncn1	-1%	.	.	-4%	.
NS(=O)(=O)c1ccc(CCNC(=O)CNCCc2ccc(C(F)(F)F)cc2)cc1	?	21	-2%	?	-3%

From PubChem BioAssay
